The target in assay [1] is Acetylcholinesterase (Homo sapiens) (UniProt P22303). Description: Acetylcholinesterase (AChE) small molecule antagonists: enzyme-based qHTS assay (AID 1347397; calls by dose curve; also: nearly all actives have a fitted effect of over 55% in size; also: potency is read from the fitted curve at half-maximal effect). To be noted: Potency: AChE enzyme activity inhibition. An outline of the steps: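 Tox21 library chemicals are tested in qHTS format against recombinant human AChE. The enzyme, dispensed at 50 mU/mL, sits with compound for 30 min at room temperature. A DTNB–acetylthiocholine cocktail follows, and colour is read after 10 min.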
Acetylcholinesterase (Homo sapiens), sequence (P22303 whole entry, looked up): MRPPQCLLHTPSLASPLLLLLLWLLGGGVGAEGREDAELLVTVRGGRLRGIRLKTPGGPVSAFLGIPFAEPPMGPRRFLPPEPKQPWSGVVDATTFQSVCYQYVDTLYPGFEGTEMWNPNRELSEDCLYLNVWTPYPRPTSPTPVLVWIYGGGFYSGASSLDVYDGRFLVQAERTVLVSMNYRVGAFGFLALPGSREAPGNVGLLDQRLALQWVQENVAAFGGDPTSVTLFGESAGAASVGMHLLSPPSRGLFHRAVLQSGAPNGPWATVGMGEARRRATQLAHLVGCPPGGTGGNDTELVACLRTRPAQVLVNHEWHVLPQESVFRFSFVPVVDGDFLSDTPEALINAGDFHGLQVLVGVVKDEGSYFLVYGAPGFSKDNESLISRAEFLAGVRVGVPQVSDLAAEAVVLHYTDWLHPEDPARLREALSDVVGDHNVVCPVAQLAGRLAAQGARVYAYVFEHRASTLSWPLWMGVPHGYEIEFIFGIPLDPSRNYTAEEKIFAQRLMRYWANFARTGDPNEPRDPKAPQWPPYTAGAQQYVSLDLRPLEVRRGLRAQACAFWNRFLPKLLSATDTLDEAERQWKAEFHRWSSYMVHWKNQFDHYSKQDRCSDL

Assay [2] has the same target. Put plainly: Acetylcholinesterase (AChE) small molecule antagonists: fluorescence cell-based qHTS assay (AID 1347398; calls by dose curve; also: nearly all actives have a fitted effect of over 50% in size; also: potency is read from the fitted curve at half-maximal effect). As to conditions: Potency: AChE activity. An outline of the steps: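 Cellular AChE inhibition: SH-SY5Y cells treated with test chemical for 30 min at 37 C, then acetylthiocholine hydrolysis followed over 40 min at room temperature via thiocholine-reactive Thiolite Green fluorescence (490/520 nm).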
A general note: Quantitative high-throughput screening tests each substance at several concentrations.

Assay [3] addresses Cytochrome P450 2D6 (Homo sapiens) (UniProt P10635). Description: Cytochrome P450 Family 2 Subfamily D Member 6 (CYP2D6) small molecule antagonists: luciferase reporter qHTS assay (AID 1671196). Also: nearly all actives have a fitted effect of over 50% in size. Also: potency is read from the fitted curve at half-maximal effect. The essentials:
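Test chemicals meet CYP2D6 plus proluciferin substrate (10 min, RT); NADPH regenerating solution then drives turnover for 1 h. Detection reagent halts the reaction; luminescence measured after 20 min.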
(In general: In a reporter assay the amount or activity of a reporter protein is the signal.)

Assay [4] deals with Cytochrome P450 2C9 (Homo sapiens) (UniProt P11712). Description: Cytochrome P450 Family 2 Subfamily C Member 9 (CYP2C9) small molecule antagonists: luciferase reporter qHTS assay (AID 1671198). Also: nearly all actives have a fitted effect of over 50% in size. Also: potency is read from the fitted curve at half-maximal effect. An outline of the steps: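 CYP2C9 activity was measured with a P450-Glo proluciferin substrate. Enzyme–substrate mix was held with compound for 10 min at room temperature, then NADPH regeneration solution was added for 1 h at 37C. Luciferin product was read as luminescence.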
Cytochrome P450 2C9 (Homo sapiens), sequence (P11712 whole entry, looked up): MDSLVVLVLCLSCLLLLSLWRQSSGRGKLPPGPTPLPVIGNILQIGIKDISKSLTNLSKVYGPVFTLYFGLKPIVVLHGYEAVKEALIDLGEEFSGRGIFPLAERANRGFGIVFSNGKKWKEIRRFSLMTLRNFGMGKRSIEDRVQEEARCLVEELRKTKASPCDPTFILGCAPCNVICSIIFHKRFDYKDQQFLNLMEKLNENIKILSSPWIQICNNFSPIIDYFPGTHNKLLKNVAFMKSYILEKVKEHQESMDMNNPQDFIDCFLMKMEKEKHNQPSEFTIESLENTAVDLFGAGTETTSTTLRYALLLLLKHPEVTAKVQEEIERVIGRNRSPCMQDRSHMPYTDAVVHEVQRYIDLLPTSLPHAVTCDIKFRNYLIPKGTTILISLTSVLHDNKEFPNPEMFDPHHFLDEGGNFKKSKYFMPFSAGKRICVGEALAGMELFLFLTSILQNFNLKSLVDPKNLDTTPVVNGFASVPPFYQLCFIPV

The target in assay [5] is Voltage-gated inwardly rectifying potassium channel KCNH2 (Homo sapiens) (UniProt Q12809). Description: Human Ether-a-go-go-Related Gene (hERG) channel small molecule antagonists: fluorescence cell-based qHTS assay (AID 1671200). Also: nearly all actives have a fitted effect of over 50% in size. Also: potency is read from the fitted curve at half-maximal effect. An outline of the steps:
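Read-out: thallium influx as a surrogate for potassium, tracked as fluorescence (480 nm ex/540 nm em) every second for 2 min after Stimulus Buffer addition in dye-loaded hERG-U2OS cells.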
On the technique in general: Block of hERG is tested as a sign of cardiac risk.

Assay [6] has as its target Cytochrome P450 3A4 (Homo sapiens) (UniProt P08684). Description: Cytochrome P450 Family 3 Subfamily A Member 4 (CYP3A4) small molecule antagonists: luciferase reporter qHTS assay (AID 1671201). Also: nearly all actives have a fitted effect of over 50% in size. Also: potency is read from the fitted curve at half-maximal effect. An outline of the steps: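 Luminescent readout (RLU) proportional to CYP3A4 activity, from luciferin generated off a proluciferin substrate. Enzyme–substrate mix plus compound 10 min at room temp, NADPH regeneration 1 h, detection reagent 20 min.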

The target in assay [7] is Cytochrome P450 2C19 (Homo sapiens) (UniProt P33261). Description: Cytochrome P450 Family 2 Subfamily C Member 19 (CYP2C19) small molecule antagonists: luciferase reporter qHTS assay (AID 1671197). Also: nearly all actives have a fitted effect of over 65% in size. Also: potency is read from the fitted curve at half-maximal effect. An outline of the steps: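 Enzyme-substrate mix with proluciferin substrate (P450-Glo CYP2C19 system) preincubated with compounds 10 min at room temperature; NADPH regeneration solution added, 37C for 1 h; detection reagent stops reaction, luminescence read after 20 min. Ketoconazole positive control.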
Cytochrome P450 2C19 (Homo sapiens), sequence (P33261 whole entry, looked up): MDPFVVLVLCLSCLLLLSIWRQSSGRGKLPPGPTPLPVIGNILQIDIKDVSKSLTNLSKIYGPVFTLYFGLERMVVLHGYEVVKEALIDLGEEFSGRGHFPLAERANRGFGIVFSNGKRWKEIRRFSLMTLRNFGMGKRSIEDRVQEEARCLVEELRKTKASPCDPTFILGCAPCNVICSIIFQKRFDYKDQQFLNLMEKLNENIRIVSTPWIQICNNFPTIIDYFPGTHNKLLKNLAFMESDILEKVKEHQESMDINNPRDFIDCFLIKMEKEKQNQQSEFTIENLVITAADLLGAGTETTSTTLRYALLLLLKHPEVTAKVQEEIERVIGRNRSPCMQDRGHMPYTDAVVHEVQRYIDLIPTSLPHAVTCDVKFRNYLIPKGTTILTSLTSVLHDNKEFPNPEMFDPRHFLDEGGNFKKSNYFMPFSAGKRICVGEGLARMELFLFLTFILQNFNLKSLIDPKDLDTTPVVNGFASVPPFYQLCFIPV

The target of assay [8] is Cytochrome P450 1A2 (Homo sapiens) (UniProt P05177). Description: Cytochrome P450 Family 1 Subfamily A Member 2 (CYP1A2) small molecule antagonists: luciferase reporter qHTS assay (AID 1671199). Also: nearly all actives have a fitted effect of over 50% in size. Also: potency is read from the fitted curve at half-maximal effect. The essentials:
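Steps: enzyme-substrate mix dispensed; test compounds and furafylline control pinned in; 10 min room temperature; NADPH regeneration solution added, 1 h; reaction stopped with luciferin detection reagent; luminescence read after 20 min.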

Assay [9] deals with Acetylcholinesterase (Homo sapiens) (UniProt P22303). Put plainly: Acetylcholinesterase (AChE) small molecule antagonists: enzyme-based qHTS assay with human liver microsomes (AID 1347399; calls by dose curve; also: nearly all actives have a fitted effect of over 60% in size). As to conditions: Potency: qHTS inhibition. An outline of the steps: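 Recombinant human AChE (50 mU/mL in the enzyme mix) and human liver microsomes (0.25 mg/mL final) were preincubated with compound and NADPH (0.25 mg/mL final) for 30 min at 37 C. Acetylthiocholine/DTNB was then added; thiocholine was read colorimetrically after 10 min at room temperature.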

Where “and” joins values, the source holds several entries; their conditions need not be identical. Equal values may be shown once. Records with an inconclusive call do not appear. Some compounds were tested as several samples or in several runs, with calls that do not always agree. Calls of active or inactive are those of the source. Unless noted, calls follow the shape of the dose curve; as a rule, active = well fitted curve in the direction sought with a large enough effect in the repeat runs; inconclusive = weak or mixed curves; inactive = no such curve, though single readings can be large; an effect the other way counts as inactive or inconclusive.

These results are taken from PubChem BioAssay (Tox21).

Cytochrome P450 3A4 (Homo sapiens), sequence (P08684 whole entry, looked up): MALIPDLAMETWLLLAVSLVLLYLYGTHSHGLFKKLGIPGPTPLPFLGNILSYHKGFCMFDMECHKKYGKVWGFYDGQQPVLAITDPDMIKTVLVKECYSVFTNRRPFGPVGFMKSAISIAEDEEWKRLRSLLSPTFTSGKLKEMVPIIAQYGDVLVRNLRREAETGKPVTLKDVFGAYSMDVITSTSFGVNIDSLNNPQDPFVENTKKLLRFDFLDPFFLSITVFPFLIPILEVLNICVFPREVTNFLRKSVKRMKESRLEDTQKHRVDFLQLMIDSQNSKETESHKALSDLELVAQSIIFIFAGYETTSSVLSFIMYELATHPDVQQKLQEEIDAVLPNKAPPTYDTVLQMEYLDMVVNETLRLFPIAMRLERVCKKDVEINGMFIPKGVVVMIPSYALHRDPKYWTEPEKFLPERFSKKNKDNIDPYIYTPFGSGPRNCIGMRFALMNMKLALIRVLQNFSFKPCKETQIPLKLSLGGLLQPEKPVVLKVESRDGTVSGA
Cytochrome P450 2D6 (Homo sapiens), sequence (P10635 whole entry, looked up): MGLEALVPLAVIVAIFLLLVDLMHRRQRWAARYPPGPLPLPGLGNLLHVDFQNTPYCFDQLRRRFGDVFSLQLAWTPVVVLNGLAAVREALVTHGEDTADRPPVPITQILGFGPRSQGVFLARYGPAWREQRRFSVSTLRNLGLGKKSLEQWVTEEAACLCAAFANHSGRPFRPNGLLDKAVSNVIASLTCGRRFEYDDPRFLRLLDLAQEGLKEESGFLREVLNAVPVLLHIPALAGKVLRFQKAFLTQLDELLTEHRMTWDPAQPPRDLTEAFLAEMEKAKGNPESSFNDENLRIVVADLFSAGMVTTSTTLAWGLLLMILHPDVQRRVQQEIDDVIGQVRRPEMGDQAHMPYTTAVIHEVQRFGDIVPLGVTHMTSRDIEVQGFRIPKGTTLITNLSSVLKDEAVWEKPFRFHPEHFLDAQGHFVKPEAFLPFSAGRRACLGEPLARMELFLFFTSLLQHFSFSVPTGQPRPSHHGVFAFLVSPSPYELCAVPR
Voltage-gated inwardly rectifying potassium channel KCNH2 (Homo sapiens), sequence (Q12809 whole entry, looked up): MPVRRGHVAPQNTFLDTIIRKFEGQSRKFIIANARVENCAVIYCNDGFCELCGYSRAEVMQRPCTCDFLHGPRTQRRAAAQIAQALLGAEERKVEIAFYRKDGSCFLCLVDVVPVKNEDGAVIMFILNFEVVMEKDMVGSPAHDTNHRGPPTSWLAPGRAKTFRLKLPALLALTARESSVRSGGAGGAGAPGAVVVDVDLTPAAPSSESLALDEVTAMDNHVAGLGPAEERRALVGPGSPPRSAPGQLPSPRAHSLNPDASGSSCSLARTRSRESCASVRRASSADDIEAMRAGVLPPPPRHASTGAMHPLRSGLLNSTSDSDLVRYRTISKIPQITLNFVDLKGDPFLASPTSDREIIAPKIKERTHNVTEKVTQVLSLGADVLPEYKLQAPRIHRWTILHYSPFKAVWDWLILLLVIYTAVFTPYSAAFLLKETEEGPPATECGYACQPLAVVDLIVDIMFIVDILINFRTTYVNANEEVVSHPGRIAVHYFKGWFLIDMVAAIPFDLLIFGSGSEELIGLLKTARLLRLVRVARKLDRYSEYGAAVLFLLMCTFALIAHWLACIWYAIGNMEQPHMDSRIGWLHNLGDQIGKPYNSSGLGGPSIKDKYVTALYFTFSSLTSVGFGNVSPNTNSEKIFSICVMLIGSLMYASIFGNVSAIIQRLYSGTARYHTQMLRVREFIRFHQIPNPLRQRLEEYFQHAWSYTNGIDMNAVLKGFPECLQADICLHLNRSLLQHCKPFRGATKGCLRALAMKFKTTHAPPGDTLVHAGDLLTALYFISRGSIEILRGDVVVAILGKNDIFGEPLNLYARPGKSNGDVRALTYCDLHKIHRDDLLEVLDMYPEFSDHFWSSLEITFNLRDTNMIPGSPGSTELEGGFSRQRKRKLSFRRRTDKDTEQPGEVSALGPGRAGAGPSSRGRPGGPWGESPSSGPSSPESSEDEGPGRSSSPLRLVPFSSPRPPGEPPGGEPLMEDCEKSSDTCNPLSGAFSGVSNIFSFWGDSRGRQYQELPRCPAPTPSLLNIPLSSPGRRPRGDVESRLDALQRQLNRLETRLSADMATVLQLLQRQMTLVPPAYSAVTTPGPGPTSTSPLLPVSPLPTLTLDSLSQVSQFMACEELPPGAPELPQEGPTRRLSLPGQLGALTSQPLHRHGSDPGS
Cytochrome P450 1A2 (Homo sapiens), sequence (P05177 whole entry, looked up): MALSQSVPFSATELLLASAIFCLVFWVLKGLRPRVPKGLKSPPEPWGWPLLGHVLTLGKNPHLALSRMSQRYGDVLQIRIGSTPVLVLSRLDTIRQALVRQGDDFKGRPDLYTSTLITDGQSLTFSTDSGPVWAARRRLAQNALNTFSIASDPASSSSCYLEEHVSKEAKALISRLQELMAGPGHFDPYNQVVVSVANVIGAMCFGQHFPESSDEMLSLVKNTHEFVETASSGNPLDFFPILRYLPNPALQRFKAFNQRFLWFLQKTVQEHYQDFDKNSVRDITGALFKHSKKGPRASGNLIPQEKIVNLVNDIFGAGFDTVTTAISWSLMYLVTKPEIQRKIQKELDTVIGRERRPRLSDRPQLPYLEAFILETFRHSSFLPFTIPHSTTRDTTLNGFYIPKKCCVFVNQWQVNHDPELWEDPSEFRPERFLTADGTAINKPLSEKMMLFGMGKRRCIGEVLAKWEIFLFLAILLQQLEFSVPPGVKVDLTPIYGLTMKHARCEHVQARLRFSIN

`CC[N+]1(CC)CCC(OC(=O)C(O)(c2ccccc2)c2ccccc2)C1` (stereo not drawn): the Potency entry in assay [1], in assay [2], in [4], in assay [5] and in assay [6] was “inactive” each time. For the same compound, the Potency in assay [3] is 8.71 µM (active).
In the case of `CC(O)C(=O)[O][Hg][c]1ccccc1` (stereo not drawn), the Potency entry in [1] was “inactive”. Besides, the Potency in [2] is 79.6 µM (active); in assay [3], 0.448 µM (active); in assay [7], 6.33 µM (active); in assay [4], 1.78 µM (active); in assay [8], 17.8 µM (active); in assay [5] it was 17.4 µM (active). Moreover, in assay [6], the Potency is 6.33 µM (active).
Turning to `ClC1=C(Cl)[C@]2(Cl)[C@H]3[C@H]([C@@H]4C=C[C@H]3C4)[C@@]1(Cl)C2(Cl)Cl`, the Potency result in assay [1], in [2], in [4] and in assay [8] was “inactive” in each case. The Potency in assay [3] is 35.5 µM (active) and inactive; in assay [7], “inactive and 35.6 µM (active)”; in [6], 252 nM (active) and 399 nM (active).
Turning to `CCN1CCC2(CC1)COc1cc3c(cc12)N(C(=O)c1ccc(-c2ccc(-c4nnc(C)o4)cc2C)cc1)CC3`, the Potency in assay [1] was 32.8 µM (active); in assay [2] it was 10.4 µM (active); in assay [3] it was 32.8 µM (active); in assay [7], 23.2 µM (active). Further, the Potency entry in [8], in assay [5] and in [6] was “inactive” throughout.
With `Clc1ccc(C(c2ccc(Cl)cc2)C(Cl)Cl)cc1`, the Potency result in assay [1], in assay [2] and in assay [6] was “inactive” throughout. In addition, the Potency in assay [3] was 64.3 µM (active); in [7], 181 nM (active) and 113 nM (active); in assay [4] it was 5.11 µM (active) and 6.33 µM (active); in [8], 6.43 µM (active) and 8.94 µM (active); in [5], 24.9 µM (active) and 19.5 µM (active).
`Nc1c(Cl)c(Cl)c(Cl)c(Cl)c1Cl`: the Potency result in assay [1], in assay [2], in assay [7], in assay [4] and in assay [5] was “inactive” in each case. For the same compound, in assay [8], the Potency is 1.3 µM (active).
Consider `CCN(CC)C(=O)N[C@@H]1C=C2c3cccc4[nH]cc(c34)C[C@@H]2N(C)C1`, for which the Potency result in assay [1] and in assay [9] was “inactive” each time.
Consider `CSC1=N[C@@](C)(c2ccccc2)C(=O)N1Nc1ccccc1`, for which the Potency entry in assay [1], in assay [2] and in assay [5] was “inactive” throughout. The Potency in [4] is 35.6 µM (active); in assay [6], 31.7 µM (active).
Consider `O=C(N[C@H]1N=C(c2ccccc2F)c2cccc3c2N(CC3)C1=O)c1cc2ccccc2[nH]1`, for which the Potency result in assay [1], in assay [2], in assay [3], in assay [8] and in assay [6] was “inactive” throughout. The Potency in assay [4] is 7.76 µM (active); in assay [5], 7.56 µM (active).
Turning to `C#CCO`, the Potency entry in [1], in assay [2], in assay [3], in assay [4], in assay [5] and in assay [6] was “inactive” in each case.
Turning to `CCCCc1ccccc1`, the Potency entry in assay [1], in [2], in assay [3], in assay [4], in assay [8] and in assay [5] was “inactive” each time. Also, in [6], the Potency entry is “inactive”.
As to `CCN(CC)C(=S)S`, the Potency result in assay [1], in [2], in [3] and in assay [5] was “inactive” each time. Also, the Potency in assay [7] is 71.6 µM (active) and 50 µM (active) and inactive; in assay [4], 62.9 µM (active) and 31.7 µM (active); in assay [8] it was 40.3 µM (active).
With `C[C@]12CC[C@H]3[C@@H](CCC4=CC(=O)CC[C@@H]43)[C@@H]1CC[C@@H]2OC(=O)CCc1ccco1`, the Potency entry in assay [1], in assay [2], in assay [3], in assay [7] and in assay [8] was “inactive” throughout. Besides, the Potency in assay [4] is 17.4 µM (active); in assay [5] it was 10.7 µM (active).
Take `CCOP(=S)(OCC)SC(CCl)N1C(=O)c2ccccc2C1=O` (stereo not drawn): the Potency in assay [1] was 63.3 µM (active); in assay [2], 10 µM (active); in assay [3] it was 39.9 µM (active); in assay [7], 0.399 µM (active); in assay [4], 1.12 µM (active); in assay [8], 63.3 µM (active). In assay [6], the Potency is 1.59 µM (active). In addition, the Potency entry in assay [5] is “inactive”.
For `C[C@]12C/C(=C/O)C(=O)C[C@@H]1CC[C@@H]1[C@@H]2CC[C@@]2(C)[C@H]1CC[C@]2(C)O`, the Potency entry in assay [1], in [2], in [3], in [7], in assay [8] and in [5] was “inactive” each time. Also, in assay [4], the Potency was 35.9 µM (active) and 27.5 µM (active).
